Inconclusive results are not listed. Active and inactive are the calls of the source. The call rests on the fitted dose curve; in most records, active means well fitted curve in the direction sought with a large enough effect; inconclusive means small, poorly fitted or top-dose-only effect, or another doubt; inactive means no such curve, though single readings can be large; an effect the other way counts as inactive or inconclusive.
Experiments:
[1] = system: Zika virus NS2B-NS3 protease (linked construct); test: Primary screen NINDS Rhodamine qHTS for Zika virus inhibitors (AID 1347160); further: nearly all actives have a fitted effect of over 55% in size
Outline: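 Single-chain NS2B-NS3 protease, 25 nM, pH 8.0; compounds preincubated 15 min. Activity: Rhodamine110 release from 1.5 microM substrate over 15 min, room temperature, data fitted to 4-parameter Hill.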

[2] = Primary qHTS for inhibitors of nuclear receptor binding SET domain protein 2 (NSD2) in an isogenic RCH-ACV NSD2 p.E1099K mutant (9B) (AID 1645876); further: nearly all actives have a fitted effect of over 70% in size; further: potency means the concentration at half of the fitted maximal effect
[3] = Primary qHTS for inhibitors of nuclear receptor binding SET domain protein 2 (NSD2) in an RCH-ACV wild type WT cells (2C) (AID 1645877); further: nearly all actives have a fitted effect of over 70% in size; further: potency means the concentration at half of the fitted maximal effect
[4] = molecular target: Glutathione peroxidase 1 (Homo sapiens) (UniProt P07203); test: Primary qHTS Assay for Inhibitors of Recombinant Selenoprotein Glutathione Peroxidase 1 (GPX1) (AID 1845191); further: nearly all actives have a fitted effect of over 65% in size; further: potency means the concentration at half of the fitted maximal effect
Glutathione peroxidase 1 (Homo sapiens), sequence (P07203 whole entry, looked up): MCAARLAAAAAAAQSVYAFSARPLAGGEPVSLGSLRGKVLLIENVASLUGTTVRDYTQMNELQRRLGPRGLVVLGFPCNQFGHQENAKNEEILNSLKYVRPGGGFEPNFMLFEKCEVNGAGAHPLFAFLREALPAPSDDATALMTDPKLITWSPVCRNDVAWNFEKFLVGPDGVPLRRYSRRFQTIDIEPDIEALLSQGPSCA
Outline: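 GR-coupled readout: NADPH consumption tracked by fluorescence, ex 340/em 450 nm, at t=0 and after 15 min at RT. Final mix 10 nM GPX1, 1 mM GSH, 0.5 mM CHP, 0.5 mM NADPH, 100 nM GR, 0.01% BSA, following 30 min enzyme–compound preincubation.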

[5] = molecular target: Phospholipid hydroperoxide glutathione peroxidase GPX4 (Homo sapiens) (UniProt P36969); test: Primary qHTS Assay for Inhibitors of Recombinant Selenoprotein Glutathione Peroxidase 4 (GPX4) (AID 1845192); further: nearly all actives have a fitted effect of over 65% in size
Phospholipid hydroperoxide glutathione peroxidase GPX4 (Homo sapiens), sequence (P36969 whole entry, looked up): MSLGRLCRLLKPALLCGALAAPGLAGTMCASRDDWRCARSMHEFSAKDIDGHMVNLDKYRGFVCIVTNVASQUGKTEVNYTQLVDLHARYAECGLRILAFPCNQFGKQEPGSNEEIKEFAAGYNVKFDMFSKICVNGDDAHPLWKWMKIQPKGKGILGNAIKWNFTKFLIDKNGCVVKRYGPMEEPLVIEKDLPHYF
Outline: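 Steps: GPX4 plus compound, 30 min RT; add GR/GSH/NADPH master mix; start with cumene hydroperoxide; read 340/450 nm fluorescence at 0 and 15 min. Finals were 200 nM GPX4, 1 mM GSH, 0.5 mM CHP, 0.5 mM NADPH, 100 nM GR.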

[6] = molecular target: Luciferin 4-monooxygenase (Photinus pyralis) (UniProt P08659); test: Primary firefly luciferase (FLuc) qHTS assay for identification of artifact compounds. (AID 1845220); conditions: outcome: dose series up to 54.1 µM unless noted; further: nearly all actives have a fitted effect of over 60% in size
Outline: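 Titrated compounds were incubated 15 min at RT, protected from light, with luciferin and ATP at 10 uM; reaction started with 10 nM FLuc, luminescence imaged at 5 min, and concentration-response fitted by Hill equation.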

[7] = system: Nanoluciferase (engineered Oplophorus gracilirostris luciferase); test: Primary Nanoluciferase (NLuc) qHTS assay for identification of artifact compounds. (AID 1845222);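 further: NLuc secreted into diluted conditioned medium of S16 cells; 0% = DMSO and -100% = no enzyme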
Outline: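 qHTS format, against NLuc in S16 cell-conditioned medium. Nano-Glo substrate 1:100 was added after 15 min at room temperature. Luminescence was taken after a further 5 min.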

CRL-7250 = normal cell line; test: Cytotoxic Profiling of Annotated Libraries Using Quantitative High-Throughput Screening (AID 1296008); conditions: Five cell lines viability, CellTiter-Glo ATP luminescence, 48-72 h; max response: active compounds read low; further: nearly all actives have a fitted effect of over 60% in size; further: potency means the concentration at half of the fitted maximal effect; on max response: on the % scale 0 is the no-effect control and ±100 the full control effect
Outline: (§1)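 Cells exposed to compounds for 48 or 72 hr at 37 degrees Celsius. Viability read as ATP-coupled luminescence with CellTiter-Glo after 10 min at room temperature.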

HEK293 = test: as above; conditions: Five cell lines viability, CellTiter-Glo ATP luminescence, 48-72 h; max response: active compounds read low
Outline: as §1

HaCat = test: as above; conditions: Five cell lines viability, CellTiter-Glo ATP luminescence, 48-72 h; max response: active compounds read low
Outline: as §1

NIH3T3 = test: as above; conditions: Five cell lines viability, CellTiter-Glo ATP luminescence, 48-72 h; max response: active compounds read low
Outline: as §1

C33A = test: Primary qHTS to identify gynecologic anti-cancer compounds using libraries of approved drugs and bioactive compounds (AID 1345084); conditions: Gynecologic cancer cell panel viability, ATPlite luminescence, 48 h; series mostly up to 57.5 µM; further: nearly all actives have a fitted effect of over 55% in size; further: potency means the concentration at half of the fitted maximal effect
Outline: (§2)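 In this quantitative HTS, cell killing is estimated from loss of ATP-dependent luciferase light. Cells see five compound concentrations over a 48 h exposure.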

CASKI = test: as above; conditions: Gynecologic cancer cell panel viability, ATPlite luminescence, 48 h; series mostly up to 57.5 µM
Outline: as §2

Es-2 = test: as above; conditions: Gynecologic cancer cell panel viability, ATPlite luminescence, 48 h; series mostly up to 57.5 µM
Outline: as §2

Hek293T = test: as above; conditions: Gynecologic cancer cell panel viability, ATPlite luminescence, 48 h, control line for the selectivity index; series mostly up to 57.5 µM
Outline: as §2

OV90 = test: as above; conditions: Gynecologic cancer cell panel viability, ATPlite luminescence, 48 h; series mostly up to 57.5 µM
Outline: as §2

PA-1 = test: as above; conditions: Gynecologic cancer cell panel viability, ATPlite luminescence, 48 h; series mostly up to 57.5 µM
Outline: as §2

Tov-21-G = test: as above; conditions: Gynecologic cancer cell panel viability, ATPlite luminescence, 48 h; series mostly up to 57.5 µM
Outline: as §2

Tov112D = test: as above; conditions: Gynecologic cancer cell panel viability, ATPlite luminescence, 48 h; series mostly up to 57.5 µM
Outline: as §2

[8] = Primary fluorescence-based thiol-reactive (MSTI) qHTS assay for identification of artifact compounds. (AID 1845221); further: nearly all actives have a fitted effect of over 65% in size; further: potency means the concentration at half of the fitted maximal effect
Outline: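 One-hour, room-temperature, dark incubation of compound with 4 uM MSTI in PBS (pH 7.4, 2% DMSO) precedes a fluorescence read at 525 nm excitation, 598 nm emission; Hill-equation fitting yields concentration-response values.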

CC1CCCC(O)CC(=O)Cc2cc(O)cc(O)c2C(=O)O1 (stereo unspecified)
inactive: Potency [1] | Potency [2] | Potency [3] | Potency [4] | Potency [5] | outcome [6] | Potency [7] | max response (CRL-7250) -9.43% | max response (HEK293) 4.64% | outcome (HaCat) | max response (NIH3T3) 2.95% | Potency (C33A) | Potency (CASKI) | Potency (Es-2) | Potency (Hek293T) | Potency (OV90) | Potency (PA-1) | Potency (Tov-21-G) | Potency (Tov112D)

CN1C2CCC1CC(OC(=O)N1Cc3ccccc3NC1=O)C2 (stereo unspecified)
inactive: Potency [1] | Potency [2] | Potency [3] | Potency [4] | Potency [5] | outcome [6] | Potency [8] | Potency [7] | outcome (CRL-7250) | max response (HEK293) 0.771% | max response (HaCat) 2.89% | max response (NIH3T3) -1.26% | Potency (C33A) | Potency (CASKI) | Potency (Es-2) | Potency (Hek293T) | Potency (OV90) | Potency (PA-1) | Potency (Tov-21-G) | Potency (Tov112D)

CC1=CC2(O)/C=C/C(C)(O)C(O)C(O)/C=C/C(=O)OC23C(=O)NC(CC(C)C)C3C1C (stereo unspecified)
inactive: Potency [2] | Potency [3] | Potency [4] | Potency [5] | outcome [6] | Potency [7] | max response (CRL-7250) -1.26% | max response (HEK293) -8.27% | outcome (HaCat) | max response (NIH3T3) 0.398% | Potency (C33A) | Potency (CASKI) | Potency (Es-2) | Potency (Hek293T) | Potency (OV90) | Potency (PA-1) | Potency (Tov-21-G) | Potency (Tov112D)
active: Potency [8] 10.3 µM

COC(=O)CC1CC2(C(=O)c3c(O)cccc3C2(O)C(=O)OC)C(C)O1 (stereo unspecified)
inactive: Potency [1] | Potency [2] | Potency [3] | Potency [4] | Potency [5] | outcome [6] | Potency [7] | max response (CRL-7250) 2.33% | max response (HEK293) -1.89% | outcome (HaCat) | max response (NIH3T3) 4.05% | Potency (C33A) | Potency (CASKI) | Potency (Es-2) | Potency (Hek293T) | Potency (OV90) | Potency (PA-1) | Potency (Tov-21-G) | Potency (Tov112D)

CC1=CC2/C=C(\C)CCCC(O)/C=C/C(=O)OC23C(=O)NC(CC(C)C)C3C1C (stereo unspecified)
inactive: Potency [1] | Potency [2] | Potency [3] | Potency [4] | Potency [5] | outcome [6] | Potency [8] | Potency [7] | outcome (CRL-7250) | max response (HEK293) -0.114% | max response (HaCat) -3.87% | max response (NIH3T3) 1.49% | Potency (C33A) | Potency (Es-2) | Potency (Hek293T) | Potency (OV90) | Potency (PA-1) | Potency (Tov-21-G) | Potency (Tov112D)

CN1CCc2cc3c(cc2[C@H]1[C@@H]1OC(=O)c2c1ccc1c2OCO1)OCO3
inactive: Potency [1] | Potency [2] | Potency [3] | Potency [4] | Potency [5] | outcome [6] | Potency [8] | Potency [7] | max response (CRL-7250) -0.453% | max response (HEK293) -2.62% | outcome (HaCat) | max response (NIH3T3) -16.9% | Potency (C33A) | Potency (CASKI) | Potency (Es-2) | Potency (Hek293T) | Potency (OV90) | Potency (PA-1) | Potency (Tov-21-G) | Potency (Tov112D)

C1=C(c2cnc[nH]2)c2ccsc2CC1
inactive: Potency [1] | Potency [2] | outcome [6] | Potency [7] | max response (CRL-7250) 4.29% | max response (HEK293) -1.06% | outcome (HaCat) | max response (NIH3T3) -2.31% | Potency (C33A) | Potency (CASKI) | Potency (Es-2) | Potency (Hek293T) | Potency (OV90) | Potency (PA-1) | Potency (Tov-21-G) | Potency (Tov112D)
active: Potency [4] 20.2 µM | Potency [8] 10.6 µM

COc1ccsc1CNCC[C@@]1(c2ccccn2)CCOC2(CCCC2)C1
inactive: Potency [1] | Potency [2] | Potency [3] | Potency [4] | Potency [5] | outcome [6] | Potency [8] | Potency [7] | max response (CRL-7250) -5.82% | max response (HEK293) -0.102% | max response (HaCat) -8.27% | max response (NIH3T3) -1.76% | Potency (C33A) | Potency (CASKI) | Potency (Es-2) | Potency (Hek293T) | Potency (OV90) | Potency (PA-1) | Potency (Tov-21-G) | Potency (Tov112D)

c1cncc(OC[C@@H]2CCN2)c1
inactive: Potency [1] | Potency [2] | Potency [3] | Potency [4] | Potency [5] | outcome [6] | Potency [8] | Potency [7] | max response (CRL-7250) 0.617% | max response (HEK293) 1.76% | max response (HaCat) 0.624% | max response (NIH3T3) -2.03% | Potency (C33A) | Potency (CASKI) | Potency (Es-2) | Potency (Hek293T) | Potency (OV90) | Potency (PA-1) | Potency (Tov-21-G) | Potency (Tov112D)

CC(=O)OC[C@]12C[C@H](OC(=O)CC(C)C)C(C)=C[C@H]1O[C@@H]1[C@H](O)[C@@H](O)[C@@]2(C)[C@]12CO2
active: Potency [2] 25.2 nM | Potency [3] 17.8 nM | Potency (CRL-7250) 142 nM | Potency (HEK293) 25.2 nM | Potency (HaCat) 252 nM | Potency (NIH3T3) 100 nM | Potency (CASKI) 224 nM | Potency (Es-2) 178 nM | Potency (Hek293T) 79.4 nM | Potency (Tov-21-G) 355 nM | Potency (Tov112D) 316 nM
inactive: Potency [1] | Potency [4] | Potency [5] | outcome [6] | Potency [8] | Potency [7]

— PubChem BioAssay (NCATS)
